In PubChem BioAssay AID1712 (National Center for Advancing Translational Sciences (NCATS), 2009):
Records with an inconclusive call do not appear. Active and inactive are the calls of the source. The call rests on the fitted dose curve; in most records, active means well fitted curve in the direction sought with a large enough effect; inconclusive means small, poorly fitted or top-dose-only effect, or effect the other way, or another doubt; inactive means no such curve, though single readings can be large or run the other way.

target: Amyloid-beta precursor protein (Homo sapiens) (UniProt P05067); experiment: Assay for Inhibitors of the fibrillization of the Beta-Amyloid Protein Fragment, A-beta 1-42; conditions: A-beta 1-42 fibrillization, ThT fluorescence, 4 h; series mostly up to 80 µM
Sequence (P05067 whole entry, looked up, the tested form may be a part): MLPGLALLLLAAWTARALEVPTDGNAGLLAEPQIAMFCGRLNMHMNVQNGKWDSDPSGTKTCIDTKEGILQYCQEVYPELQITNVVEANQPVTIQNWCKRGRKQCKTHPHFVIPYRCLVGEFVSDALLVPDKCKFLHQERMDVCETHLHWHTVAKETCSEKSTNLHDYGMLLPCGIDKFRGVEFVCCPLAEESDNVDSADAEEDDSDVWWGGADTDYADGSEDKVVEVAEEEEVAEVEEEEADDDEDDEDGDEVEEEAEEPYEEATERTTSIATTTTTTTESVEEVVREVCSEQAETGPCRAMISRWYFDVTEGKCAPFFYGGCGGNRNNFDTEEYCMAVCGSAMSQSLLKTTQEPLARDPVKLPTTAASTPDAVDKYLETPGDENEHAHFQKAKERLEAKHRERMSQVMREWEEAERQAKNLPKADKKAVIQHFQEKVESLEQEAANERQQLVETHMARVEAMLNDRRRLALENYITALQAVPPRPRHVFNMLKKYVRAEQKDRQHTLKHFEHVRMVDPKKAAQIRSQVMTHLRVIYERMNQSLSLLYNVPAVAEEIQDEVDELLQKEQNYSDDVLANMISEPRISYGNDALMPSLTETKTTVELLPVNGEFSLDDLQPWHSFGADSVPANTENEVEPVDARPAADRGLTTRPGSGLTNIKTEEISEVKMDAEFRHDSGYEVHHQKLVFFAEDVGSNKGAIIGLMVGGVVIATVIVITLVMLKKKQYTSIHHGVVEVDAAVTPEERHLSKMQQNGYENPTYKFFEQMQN
Text: NIH Molecular Libraries Probe Production Network [MLPCN] NIH Chemical Genomics Center [NCGC] MLPCN Grant: X01 MH083262-01 Assay Provider: Carlo Ballatore, University of Pennsylvania NCGC Assay Overview: The microtubule-associated protein tau is an abundant protein in the axons of neurons that stabilizes microtubules. With its ability to modulate microtubule dynamics, tau contributes directly or indirectly, to key structural and regulatory cellular functions. Particularly important is the influence tau exerts on axonal transport, which allows signaling molecules, trophic factors and other essential cellular constituents to travel along the axons. Under pathological conditions, tau becomes sequestered into insoluble aggregates called neurofibrillary tangles. This phenomenon is believed to have pathological consequences by promoting axonal transport deficits that ultimately lead to synaptic dysfunction and neuronal loss. Beta-amyloid protein undergoes a similar type of aggregation as tau and is implicated in the pathology of Alzheimer's disease. To examine the selectivity of tau fibrillization inhibitors, compounds were tested in an in vitro assay for fibrillization of the beta-amyloid fragment, A-beta 1-42. Crystal, A. S., Giasson, B. I., Crowe, A., Kung, M. P., Zhuang, Z. P., Trojanowski, J. Q., and Lee, V. M. Y. (2003) Journal of Neurochemistry 86, 1359-1368.
NCGC Assay Protocol Summary: Synthetic A-beta 1-42 aliquots were reconstituted to 2 mg/ml in DMSO and then diluted to 15 uM in 25 mM Tris, pH 7.0 buffer to which test compound was added at 50 uM final concentration, or at several concentrations ranging from 0.16-40 uM. The reaction mixtures were dispensed at 25 ul/well into a 384-well plate and then incubated at 37 C for 4 hrs. Upon completion of the reaction, 25 ul of 25 uM ThT was added to each well followed by ThT fluorescence readings as described above for K18PL.

SMILES | outcome
Nc1scc2c(CO)nn(-c3ccccc3)c(=O)c12 | inactive
COc1ccc(-n2nc(C(=O)O)c3csc(N)c3c2=O)cc1 | inactive
NC(=O)c1nn(-c2ccccc2)c(=O)c2c(N)scc12 | inactive
CCOC(=O)c1ccc(-n2nc(C(=O)OCC)c3csc(N)c3c2=O)cc1 | inactive
Nc1scc2c(C(=O)N3CCOCC3)nn(-c3ccccc3)c(=O)c12 | inactive
CCOC(=O)c1nn(-c2ccccc2)c(=O)c2c(N)scc12 | inactive
Nc1nn(-c2ccccc2)c(=O)c2c(N)scc12 | inactive
CCOC(=O)c1nn(-c2ccc(C)c(C)c2)c(=O)c2c(N)scc12 | inactive
Cc1ccc(S(=O)(=O)N2CCN(c3nc(-c4ccccc4)nc4ccccc34)CC2)cc1 | inactive
CCOC(=O)c1nn(-c2ccccc2F)c(=O)c2c(N)scc12 | inactive
COc1ccc(NC(=O)CSc2nnc(CCC(=O)Nc3ccc(C)c(Cl)c3)n2C)cc1 | inactive
O=S(=O)(c1ccc2c(c1)OCCO2)N1CCN(c2nc(-c3ccccc3)nc3ccccc23)CC1 | inactive
CC(=O)Nc1sc(C)c2cnn(-c3ccccc3)c(=O)c12 | inactive
